PubChem BioAssay
Calls of active or inactive are those of the source. Unless noted, how the calls were made is not given here.

Key:
[1] = tested on: XIP peptide (Xip251-270) binding; assay: small-molecule binders of XIP peptide, primary screen, biochemical, small-molecule microarray, fluorescence 635/667 nm, 0.1 µg/mL protein (AID 1182); settings: fluorescent protein binding, 635 nm, higher = more signal, called active from +8 up or from −8 down
XIP peptide (Xip251-270) = assay: small-molecule binders of XIP peptide, primary screen, biochemical, small-molecule microarray, fluorescence 635/667 nm, 0.5 µg/mL protein (AID 1183); settings: small-molecule microarray binding, fluorescence 635 nm; higher = more signal
[2] = Plasmodium falciparum growth inhibition, primary screen, strain 3D7, DAPI fluorescence, 100 nL (AID 1184);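 further: parasites grown inside human red blood cells in medium with human serum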; settings: P. falciparum 3D7 growth, 3 d, higher = more signal
[3] = target: Homeobox protein Hox-A13 (Mus musculus) (UniProt Q62424); assay: inhibitors of HoxA13-DNA binding, primary screen, biochemical, fluorescence polarization, labeled oligonucleotide (AID 1185); settings: 15 min, higher = more signal, called active from +8 up or from −8 down
[4] = inhibitors of hydroxyurea-induced Chk1 phosphorylation, primary screen, imaging, HeLa, phospho-Chk1 antibody, percent positive cells (AID 1186); settings: hydroxyurea-induced phospho-Chk1 immunofluorescence imaging, higher = more signal
[5] = inhibitors of hydroxyurea-induced Chk1 phosphorylation, primary screen, imaging, HeLa, phospho-Chk1 nuclear intensity (AID 1187); settings: hydroxyurea-induced phospho-Chk1 immunofluorescence imaging, higher = more signal

Sequence of Homeobox protein Hox-A13 (Mus musculus) (Q62424 whole entry, looked up): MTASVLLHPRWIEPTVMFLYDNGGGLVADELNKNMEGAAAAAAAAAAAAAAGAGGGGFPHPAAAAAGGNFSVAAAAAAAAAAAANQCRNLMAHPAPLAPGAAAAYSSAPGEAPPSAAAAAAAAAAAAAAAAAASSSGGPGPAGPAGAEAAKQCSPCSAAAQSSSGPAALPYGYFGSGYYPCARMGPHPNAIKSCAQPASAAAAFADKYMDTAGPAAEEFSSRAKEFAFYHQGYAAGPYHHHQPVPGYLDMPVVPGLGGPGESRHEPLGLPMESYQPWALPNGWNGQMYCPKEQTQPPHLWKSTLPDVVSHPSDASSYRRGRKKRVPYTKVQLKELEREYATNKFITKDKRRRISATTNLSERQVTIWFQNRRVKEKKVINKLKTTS

With `CC(C)(C)OC(=O)COc1cccc(C(=O)CCN2CCOCC2)c1` the composite z-score [1] was 0.123 (inactive), the composite z-score (XIP peptide (Xip251-270)) was 0.248 and the z-score [2] was -0.367. For the same molecule, the z-score [3] was -1.11 (inactive), the z-score [4] was -0.118 (inactive) and the z-score [5] was 0.0155 (inactive).

In the case of `O=C(O)[C@@H]1[C@@H]2C(=O)N(c3ccccc3)C(=O)[C@@H]2C[C@@H]1Sc1ccccc1`, the composite z-score [1] is reported as -0.213 (inactive), the composite z-score (XIP peptide (Xip251-270)) is reported as 0.463 and the z-score [2] is reported as 0.0183. The z-score [3] was -2.65 (inactive), the z-score [4] was 0.701 (inactive) and the z-score [5] was -0.162 (inactive).

With `COCCCNC(=O)[C@@]1(CCC(=O)OC(C)(C)C)N=C(c2ccc(OCCCO)cc2)O[C@H]1c1ccccc1N=[N+]=[N-]` the composite z-score [1] was 3.51 (inactive), the composite z-score (XIP peptide (Xip251-270)) was 0.476 and the z-score [2] was -2.39. For the same molecule, the z-score [3] was -4.09 (inactive), the z-score [4] was 0.739 (inactive) and the z-score [5] was 1.43 (inactive).

In the case of `O=C1NC(=O)C2C1C=CC(C(O)c1ccco1)N2Nc1ccc(Cl)cc1Cl` (centres undefined), the composite z-score [1] is reported as -0.101 (inactive), the composite z-score (XIP peptide (Xip251-270)) is reported as 0.634 and the z-score [2] is reported as -0.461. The z-score [3] was -5.4 (inactive), the z-score [4] was 0.54 (inactive) and the z-score [5] was 0.408 (inactive).

For `CN1C2C=C(CCCO)C(C3C(=O)N(C(N)=O)C(=O)C32)C1C1CC1` (centres undefined), the composite z-score [1] was 0.379 (inactive), the composite z-score (XIP peptide (Xip251-270)) was -0.0081 and the z-score [2] was 1.89. For the same molecule, the z-score [3] was -7.09 (inactive), the z-score [4] was -0.25 (inactive) and the z-score [5] was 0.161 (inactive).

In the case of `CCOC(=O)C1=CC[C@@H](c2ccccc2)N(S(=O)(=O)c2ccc(C)cc2)[C@H]1c1ccccc1`, the composite z-score [1] is reported as 0.267 (inactive), the composite z-score (XIP peptide (Xip251-270)) is reported as 0.528 and the z-score [2] is reported as -1.67. For the same molecule, the z-score [3] was 0.268 (inactive), the z-score [4] was 0.339 (inactive) and the z-score [5] was -1.24 (inactive).

For `O=C1C2C=CC(C(O)c3cccc(O)c3)N(Nc3ccc([N+](=O)[O-])cc3)C2C(=O)N1c1ccccc1` (centres undefined), the composite z-score [1] was -0.232 (inactive), the composite z-score (XIP peptide (Xip251-270)) was 0.342 and the z-score [2] was 1.25. For the same molecule, the z-score [3] was -3.9 (inactive), the z-score [4] was 0.181 (inactive) and the z-score [5] was -0.322 (inactive).

In the case of `C=C(/C(=C/C[C@H](OC(C)=O)c1ccc(CO)o1)c1cnc2ccccc2c1)C(C)C`, the composite z-score [1] is reported as 0.0103 (inactive), the composite z-score (XIP peptide (Xip251-270)) is reported as 0.769 and the z-score [2] is reported as -1.14. For the same molecule, the z-score [3] was -6.46 (inactive), the z-score [4] was -0.136 (inactive) and the z-score [5] was 0.181 (inactive).

In the case of `Cc1cc(C)c(C(O)C2C=CC3C(=O)N(c4ccccc4)C(=O)C3N2Nc2ccccc2F)c(C)c1` (centres undefined), the composite z-score [1] is reported as -0.121 (inactive), the composite z-score (XIP peptide (Xip251-270)) is reported as 0.863 and the z-score [2] is reported as -0.286. For the same molecule, the z-score [3] was -1.39 (inactive), the z-score [4] was 0.153 (inactive) and the z-score [5] was -0.0495 (inactive).

With `C=CC[C@@]1(C(=O)NCCCOC)N=C(c2ccc(OCCCO)cc2)O[C@@H]1c1ccccc1` the composite z-score [1] was 1.42 (inactive), the composite z-score (XIP peptide (Xip251-270)) was 0.805 and the z-score [2] was -1.95. For the same molecule, the z-score [3] was -4.75 (inactive), the z-score [4] was -0.339 (inactive) and the z-score [5] was -0.343 (inactive).

In the case of `CCCC1(C(=O)OC)C=C2C(=C(C)C(=O)C2C)CN1` (centres undefined), the composite z-score [1] is reported as -1.06 (inactive), the composite z-score (XIP peptide (Xip251-270)) is reported as -0.527 and the z-score [2] is reported as 0.43. For the same molecule, the z-score [3] was -4.88 (inactive), the z-score [4] was 0.779 (inactive) and the z-score [5] was 0.909 (inactive).

For `C=C(/C(=C/C[C@H](OC(=O)c1ccncc1)c1ccc(CO)o1)c1cnc2ccccc2c1)C(C)C`, the composite z-score [1] was 0.276 (inactive), the composite z-score (XIP peptide (Xip251-270)) was 0.647 and the z-score [2] was -0.137. For the same molecule, the z-score [3] was -5.42 (inactive), the z-score [4] was -0.282 (inactive) and the z-score [5] was -0.39 (inactive).

For `COCCOC(=O)N1C(=O)[C@@]2(c3cc(C#CC4(O)CCCCCC4)ccc31)[C@H](c1ccc(O)cc1)N1[C@H](c3ccccc3)[C@H](c3ccccc3)OC(=O)[C@H]1[C@@H]2C(=O)N1CCN(c2ncccn2)CC1`, the composite z-score [1] was 0.0849 (inactive), the composite z-score (XIP peptide (Xip251-270)) was 0.699 and the z-score [2] was -1.99. For the same molecule, the z-score [3] was -1.62 (inactive), the z-score [4] was 0.13 (inactive) and the z-score [5] was 0.232 (inactive).

With `CC1CC/C=C\[C@H]2OC34C=CCN(Cc5ccccc5)C(=O)[C@H]3N(C(CO)C(C)C)C(=O)[C@@H]4C2C(=O)O1` (some centres undefined) the composite z-score [1] was 0.0855 (inactive), the composite z-score (XIP peptide (Xip251-270)) was -0.555 and the z-score [2] was 0.597. The z-score [3] was -5.14 (inactive), the z-score [4] was -0.0785 (inactive) and the z-score [5] was -0.204 (inactive).

With `COC(=O)c1c(CC[C@@H](CO)NC(=O)N[C@@H](C)Cn2cc(-c3ccccn3)nn2)oc(C(C)=O)c1C(=O)OC` the composite z-score [1] was 1.29 (inactive), the composite z-score (XIP peptide (Xip251-270)) was 0.881 and the z-score [2] was -1.89. The z-score [3] was 0.452 (inactive), the z-score [4] was -0.207 (inactive) and the z-score [5] was 0.363 (inactive).

With `COc1ccc(C(=O)Nc2ccc(CN3C(=O)[C@]4(O[C@H](CC(=O)N5Cc6ccccc6C[C@H]5CO)[C@@H]([Si](C)(C)c5ccc(OC)cc5)[C@@H]4C)c4ccccc43)cc2)cc1` the composite z-score [1] was 1.22 (inactive), the composite z-score (XIP peptide (Xip251-270)) was 0.775 and the z-score [2] was -2.31. The z-score [3] was 0.247 (inactive), the z-score [4] was 0.714 (inactive) and the z-score [5] was 0.329 (inactive).

With `COC(=O)C(CC#Cc1ccc2c(c1)[C@]1(C(=O)N2)[C@H](c2ccc(O)cc2)N2[C@H](c3ccccc3)[C@H](c3ccccc3)OC(=O)[C@H]2[C@@H]1C(=O)NC[C@H](O)c1ccccc1)C(=O)OC` the composite z-score [1] was 0.646 (inactive), the composite z-score (XIP peptide (Xip251-270)) was 0.42 and the z-score [2] was 0.452. The z-score [3] was -3 (inactive), the z-score [4] was -0.0427 (inactive) and the z-score [5] was -0.171 (inactive).

With `CCOC(=O)C1=C[C@@H](C(C)(C)C)N(S(=O)(=O)c2ccc(C)cc2)[C@H]1c1cccc2ccccc12` the composite z-score [1] was -0.247 (inactive), the composite z-score (XIP peptide (Xip251-270)) was 0.236 and the z-score [2] was -1.93. The z-score [3] was 0.961 (inactive), the z-score [4] was 0.721 (inactive) and the z-score [5] was 0.521 (inactive).

For `CC(C)NC(=O)[C@@]1(c2ccc([N+](=O)[O-])cc2)CC(=O)N(C2CCCCC2)[C@@H]1c1ccc(CO)cc1`, the composite z-score [1] was 1.15 (inactive), the composite z-score (XIP peptide (Xip251-270)) was 0.786 and the z-score [2] was -0.385. For the same molecule, the z-score [3] was -3.11 (inactive), the z-score [4] was 0.127 (inactive) and the z-score [5] was 0.0865 (inactive).

For `COCCOC(=O)N1C(=O)[C@@]2(c3cc(C#CC4(O)CCCCCC4)ccc31)[C@H](C(=O)Nc1nc3ccccc3s1)[C@H]1C(=O)O[C@H](c3ccccc3)[C@H](c3ccccc3)N1[C@@H]2c1ccc(O)cc1`, the composite z-score [1] was 0.479 (inactive), the composite z-score (XIP peptide (Xip251-270)) was 0.817 and the z-score [2] was 0.219. The z-score [3] was -1.09 (inactive), the z-score [4] was -0.205 (inactive) and the z-score [5] was 0.0486 (inactive).

For `C=C(COC)/C(=C/C[C@H](OC(=O)c1ccncc1)c1ccccc1OCCO)c1cc(C(=O)OC)ccc1OC`, the composite z-score [1] was 0.0249 (inactive), the composite z-score (XIP peptide (Xip251-270)) was 0.12 and the z-score [2] was -2.95. For the same molecule, the z-score [3] was -4.91 (inactive), the z-score [4] was 0.127 (inactive) and the z-score [5] was 0.0857 (inactive).

For `CC(C)C(CO)N1C(=O)[C@@H]2[C@H]3C(=O)OCC=C[C@H]3OC23C=CCN(c2ccc(Cl)cc2)C(=O)[C@@H]13` (some centres undefined), the composite z-score [1] was 0.331 (inactive), the composite z-score (XIP peptide (Xip251-270)) was -0.202 and the z-score [2] was -0.485. For the same molecule, the z-score [3] was -3.03 (inactive), the z-score [4] was -0.438 (inactive) and the z-score [5] was -0.468 (inactive).

For `C=CCC(OC(C)=O)[C@@H]1[C@@H](N(Cc2cc3ccccc3o2)C(=O)Cc2ccc(F)cc2)c2cc(OCCCO)ccc2N1C(=O)Cc1ccc2ccccc2c1` (some centres undefined), the composite z-score [1] was -0.0865 (inactive), the composite z-score (XIP peptide (Xip251-270)) was -0.507 and the z-score [2] was 0.694. The z-score [3] was -1.9 (inactive), the z-score [4] was 0.725 (inactive) and the z-score [5] was 0.113 (inactive).

With `[N-]=[N+]=Nc1ccccc1C[C@]1(C(=O)N2CCOCC2)COC(c2ccc(OCCCO)cc2)=N1` the composite z-score [1] was 0.373 (inactive), the composite z-score (XIP peptide (Xip251-270)) was 0.666 and the z-score [2] was -2.03. The z-score [3] was -6.82 (inactive), the z-score [4] was -0.488 (inactive) and the z-score [5] was -0.338 (inactive).
